# “And” between values parts separate entries of the source, which are not always exact repeats. Equal values may be shown once. Inconclusive results are not listed. Some structures have more than one record in an assay (separate samples or runs), and their calls can disagree. The source made the active and inactive calls. How the source made its calls: active means hit-call score of the fitted dose curve at least 0.9, where 1 is the maximum; inconclusive means response in the unintended direction; inactive means score below 0.9.
# Test system: not listed separately
# Assay: ATG_M_32_XSP1: Attagene TRANS-FACTORIAL Multi-Species (XSP1) HepG2 Assay for M32 Transcription Factor (Internal Marker) (AID 2283799)
# Method in brief: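 HepG2 cells transiently transfected with multi-species TRANS reporter units, dosed 24 h with 3 nM 6-alpha-fluorotestosterone present. Internal-marker reporter mRNA quantified by RT-PCR and capillary electrophoresis; positive-direction fit versus DMSO.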
row,SMILES,outcome
1,CCC(C)(C)C1CCC(O)CC1 (stereo not drawn),inactive
2,Cc1oc(-c2ccccc2)nc1CCOc1ccc(C[C@H](Nc2ccccc2C(=O)c2ccccc2)C(=O)O)cc1,inactive
3,CC[C@H](c1ccc(O)cc1)[C@@H](CC)c1ccc(O)cc1,inactive

# Molecular target: zebrafish Thyroid Hormone Receptor alpha (TRa), thraa (gene 30670) (UniProt Q98867)
# Sequence (Q98867 whole entry, looked up): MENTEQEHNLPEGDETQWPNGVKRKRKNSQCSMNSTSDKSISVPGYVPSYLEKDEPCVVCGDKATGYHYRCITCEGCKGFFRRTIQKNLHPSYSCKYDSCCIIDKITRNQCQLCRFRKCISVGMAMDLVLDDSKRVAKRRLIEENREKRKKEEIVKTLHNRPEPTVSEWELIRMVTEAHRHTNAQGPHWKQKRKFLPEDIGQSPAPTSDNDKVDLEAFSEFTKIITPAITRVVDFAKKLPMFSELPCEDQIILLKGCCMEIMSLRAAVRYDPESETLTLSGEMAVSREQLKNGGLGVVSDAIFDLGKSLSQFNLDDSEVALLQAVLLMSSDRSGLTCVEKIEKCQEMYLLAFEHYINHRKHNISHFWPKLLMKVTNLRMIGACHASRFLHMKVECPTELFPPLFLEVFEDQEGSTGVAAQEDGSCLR
# Assay: ATG_zfTRa_XSP1: Attagene TRANS-FACTORIAL Multi-Species (XSP1) HepG2 Assay for zebrafish Thyroid Hormone Receptor alpha (TRa) (AID 2283807)
# Method in brief: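 HepG2 cells transiently transfected with GAL4-UAS reporter units including a zebrafish TRa–Gal4 chimera, dosed 24 h with 3 nM 6-alpha-fluorotestosterone present. Reporter mRNA quantified by RT-PCR and capillary electrophoresis; gain versus DMSO.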
row,SMILES,outcome
1,CCC(C)(C)C1CCC(O)CC1 (stereo not drawn),inactive
2,Cc1oc(-c2ccccc2)nc1CCOc1ccc(C[C@H](Nc2ccccc2C(=O)c2ccccc2)C(=O)O)cc1,inactive
3,CC[C@H](c1ccc(O)cc1)[C@@H](CC)c1ccc(O)cc1,inactive

# Molecular target: zebrafish Thyroid Hormone Receptor beta (TRb), thrb (gene 30607) (UniProt Q9PVE4)
# Sequence (Q9PVE4 whole entry, looked up): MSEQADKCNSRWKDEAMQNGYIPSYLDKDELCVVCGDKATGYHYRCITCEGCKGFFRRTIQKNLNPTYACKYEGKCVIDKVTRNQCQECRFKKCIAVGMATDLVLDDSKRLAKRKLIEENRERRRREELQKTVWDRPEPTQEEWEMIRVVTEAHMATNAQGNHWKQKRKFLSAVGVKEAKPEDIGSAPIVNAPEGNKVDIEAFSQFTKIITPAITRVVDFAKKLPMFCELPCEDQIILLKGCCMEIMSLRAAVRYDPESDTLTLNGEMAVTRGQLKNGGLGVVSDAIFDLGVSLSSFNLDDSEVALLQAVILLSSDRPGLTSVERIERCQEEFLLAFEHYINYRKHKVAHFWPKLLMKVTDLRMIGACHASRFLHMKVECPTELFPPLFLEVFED
# Assay: ATG_zfTRb_XSP1: Attagene TRANS-FACTORIAL Multi-Species (XSP1) HepG2 Assay for zebrafish Thyroid Hormone Receptor beta (TRb) (AID 2283809)
# Method in brief: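 HepG2 cells transiently transfected with multiplexed GAL4-UAS reporter units expressing chimeric zebrafish TRb–Gal4. Dosed 24 h with 3 nM 6-alpha-fluorotestosterone present; reporter mRNA measured by RT-PCR, HpaI digestion and capillary electrophoresis; gain of signal versus DMSO.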
row,SMILES,outcome
1,CCC(C)(C)C1CCC(O)CC1 (stereo not drawn),inactive
2,Cc1oc(-c2ccccc2)nc1CCOc1ccc(C[C@H](Nc2ccccc2C(=O)c2ccccc2)C(=O)O)cc1,inactive
3,CC[C@H](c1ccc(O)cc1)[C@@H](CC)c1ccc(O)cc1,inactive

# Test system: not listed separately
# Assay: ATG_M_06_XSP2: Attagene TRANS-FACTORIAL Multi-Species (XSP2) HepG2 Assay for M06 Transcription Factor (Internal Marker) (AID 2283811);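 further: hits are increases in signal above the DMSO baseline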
# Method in brief: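 HepG2 cells transiently transfected with GAL4-UAS multiple reporter units, medium containing 3 nM 6-alpha-fluorotestosterone and 1.5 nM norgestrel; reporter mRNA measured 24 hours post-dosing by RT-PCR and capillary electrophoresis. Internal background marker, gain of signal vs DMSO.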
row,SMILES,outcome
1,O=c1c(-c2ccc(O)cc2)coc2cc(O)ccc12,inactive
2,CCC(=C(c1ccc(O)cc1)c1ccc(OCCN(C)C)cc1)c1ccccc1,inactive
3,CCCOC(=O)c1ccc(O)cc1,inactive
4,CCC(C)(C)C1CCC(O)CC1 (stereo not drawn),inactive
5,Cc1oc(-c2ccccc2)nc1CCOc1ccc(C[C@H](Nc2ccccc2C(=O)c2ccccc2)C(=O)O)cc1,inactive
6,c1ccc2c(c1)ccc1ccccc12,inactive
7,O=C(O)Cc1cc(I)c(Oc2cc(I)c(O)c(I)c2)c(I)c1,inactive
8,CC[C@H](c1ccc(O)cc1)[C@@H](CC)c1ccc(O)cc1,inactive

# Test system: turtle Estrogen Receptor (ERa), gene 101933533
# Assay: ATG_trERa_XSP2: Attagene TRANS-FACTORIAL Multi-Species (XSP2) HepG2 Assay for turtle Estrogen Receptor (ERa) (AID 2283812);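 further: human HepG2 liver cells transiently expressing turtle ERa-Gal4 chimeric receptor; actives raise reporter signal above DMSO so AC50 reflects agonist activity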
# Method in brief: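 HepG2 cells transiently transfected with GAL4-UAS reporter units expressing turtle ERa-Gal4 chimera. Reporter mRNA measured after 24 h dosing by RT-PCR, fluorescent labelling and capillary electrophoresis; gain of signal fitted versus DMSO.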
SMILES,AC50,outcome
O=c1c(-c2ccc(O)cc2)coc2cc(O)ccc12,994 nM (active) and 448 nM (active),–
CCCOC(=O)c1ccc(O)cc1,72.9 µM (active) and 726 nM (active),–
CCC(C)(C)C1CCC(O)CC1 (stereo not drawn),–,inactive
C#C[C@]1(O)CC[C@H]2[C@@H]3CCC4=CC(=O)CC[C@@H]4[C@H]3CC[C@@]21C,122 nM (active),–
Cc1oc(-c2ccccc2)nc1CCOc1ccc(C[C@H](Nc2ccccc2C(=O)c2ccccc2)C(=O)O)cc1,–,inactive
Oc1cc2ccccc2c2ccccc12,–,inactive
c1ccc2c(c1)ccc1ccccc12,–,inactive
O=C(O)Cc1cc(I)c(Oc2cc(I)c(O)c(I)c2)c(I)c1,–,inactive
CC[C@H](c1ccc(O)cc1)[C@@H](CC)c1ccc(O)cc1,0.0546 nM (active),–

# Molecular target: Estrogen receptor beta (Homo sapiens) (UniProt Q92731)
# Sequence (Q92731 whole entry, looked up): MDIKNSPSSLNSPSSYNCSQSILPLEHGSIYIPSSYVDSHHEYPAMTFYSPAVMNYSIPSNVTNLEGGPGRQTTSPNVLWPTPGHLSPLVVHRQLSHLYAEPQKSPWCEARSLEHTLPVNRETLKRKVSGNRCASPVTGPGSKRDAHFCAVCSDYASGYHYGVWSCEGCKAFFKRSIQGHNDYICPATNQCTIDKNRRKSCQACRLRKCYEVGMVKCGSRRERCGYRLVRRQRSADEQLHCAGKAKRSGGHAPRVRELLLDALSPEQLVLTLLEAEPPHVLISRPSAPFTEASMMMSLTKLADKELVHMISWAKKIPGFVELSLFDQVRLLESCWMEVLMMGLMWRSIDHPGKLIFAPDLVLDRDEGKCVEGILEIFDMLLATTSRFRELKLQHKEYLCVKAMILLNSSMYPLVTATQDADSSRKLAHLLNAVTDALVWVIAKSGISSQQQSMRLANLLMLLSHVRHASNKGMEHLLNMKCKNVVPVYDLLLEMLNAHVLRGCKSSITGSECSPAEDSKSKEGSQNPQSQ
# Assay: ATG_hERb_XSP2: Attagene TRANS-FACTORIAL Multi-Species (XSP2) HepG2 Assay for human Estrogen Receptor (ERb) (AID 2283813);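 further: actives raise reporter mRNA above DMSO so AC50 reflects agonist induction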
# Method in brief: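 HepG2 cells transiently transfected with GAL4-UAS reporter units and chimeric human ERb-Gal4, 24 h exposure. Reporter mRNA quantified by RT-PCR with FAM labelling, HpaI digestion and capillary electrophoresis; gain of signal versus DMSO.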
SMILES,outcome,AC50
CCC(=C(c1ccc(O)cc1)c1ccc(OCCN(C)C)cc1)c1ccccc1,inactive,–
CCCOC(=O)c1ccc(O)cc1,–,31.9 µM (active) and 2.52 µM (active)
C#C[C@]1(O)CC[C@H]2[C@@H]3CCC4=CC(=O)CC[C@@H]4[C@H]3CC[C@@]21C,–,2.43 µM (active)
Cc1oc(-c2ccccc2)nc1CCOc1ccc(C[C@H](Nc2ccccc2C(=O)c2ccccc2)C(=O)O)cc1,inactive,–
Oc1cc2ccccc2c2ccccc12,inactive,–
CC[C@H](c1ccc(O)cc1)[C@@H](CC)c1ccc(O)cc1,–,0.000147 µM (active)

# Molecular target: GAL4 Transcription Factor (Internal Marker), GAL4 (gene 855828) (UniProt P04386)
# Sequence (P04386 whole entry, looked up, the tested form may be a part): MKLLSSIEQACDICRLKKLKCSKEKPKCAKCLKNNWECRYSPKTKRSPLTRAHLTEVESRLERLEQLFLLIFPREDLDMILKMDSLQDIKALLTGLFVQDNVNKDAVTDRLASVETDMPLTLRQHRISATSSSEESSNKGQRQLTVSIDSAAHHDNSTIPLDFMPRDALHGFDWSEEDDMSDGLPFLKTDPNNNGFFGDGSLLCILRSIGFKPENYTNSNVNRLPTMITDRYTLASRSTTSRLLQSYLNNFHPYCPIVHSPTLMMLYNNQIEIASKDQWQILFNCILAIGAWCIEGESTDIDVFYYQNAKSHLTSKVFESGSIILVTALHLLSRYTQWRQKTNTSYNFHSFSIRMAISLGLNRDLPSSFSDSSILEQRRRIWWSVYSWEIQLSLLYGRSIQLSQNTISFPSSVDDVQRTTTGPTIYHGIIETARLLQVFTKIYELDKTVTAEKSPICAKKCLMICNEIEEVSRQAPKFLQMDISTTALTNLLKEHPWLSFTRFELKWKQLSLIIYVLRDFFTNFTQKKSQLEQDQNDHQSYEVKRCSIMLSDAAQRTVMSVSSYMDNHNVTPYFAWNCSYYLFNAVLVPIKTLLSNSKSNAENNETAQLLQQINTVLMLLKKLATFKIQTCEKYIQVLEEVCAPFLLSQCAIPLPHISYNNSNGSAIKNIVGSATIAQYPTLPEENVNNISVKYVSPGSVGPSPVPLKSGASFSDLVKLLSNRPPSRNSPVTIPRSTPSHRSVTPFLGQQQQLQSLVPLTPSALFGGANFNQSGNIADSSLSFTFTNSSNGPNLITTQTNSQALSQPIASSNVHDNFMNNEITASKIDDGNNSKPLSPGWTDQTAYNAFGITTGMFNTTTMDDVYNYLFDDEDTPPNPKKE
# Assay: ATG_GAL4_XSP2: Attagene TRANS-FACTORIAL Multi-Species (XSP2) HepG2 Assay for GAL4 Transcription Factor (Internal Marker) (AID 2283814);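 further: GAL4 reporter mRNA background control in MRTU transfected cells not a receptor target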
# Method in brief: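 HepG2 cells transiently transfected with GAL4-UAS reporter units, stimulated with 3 nM 6-alpha-fluorotestosterone plus 1.5 nM norgestrel, dosed 24 h. Reporter mRNA by RT-PCR/capillary electrophoresis; gain-of-signal fit versus DMSO, background control.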
row,SMILES,outcome
1,CCC(=C(c1ccc(O)cc1)c1ccc(OCCN(C)C)cc1)c1ccccc1,inactive
2,CCCOC(=O)c1ccc(O)cc1,inactive
3,CCC(C)(C)C1CCC(O)CC1 (stereo not drawn),inactive
4,Oc1cc2ccccc2c2ccccc12,inactive
5,c1ccc2c(c1)ccc1ccccc12,inactive
6,O=C(O)Cc1cc(I)c(Oc2cc(I)c(O)c(I)c2)c(I)c1,inactive

# Test system: turtle Androgen Receptor (AR), gene 101947425
# Assay: ATG_trAR_XSP2: Attagene TRANS-FACTORIAL Multi-Species (XSP2) HepG2 Assay for turtle Androgen Receptor (AR) (AID 2283815);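 on AC50: potency for gain of reporter signal meaning activation above DMSO baseline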
# Method in brief: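 HepG2 cells transiently transfected with GAL4-UAS reporter units for chimeric NR-Gal4 receptors; 24 h dosing in presence of 3 nM 6-alpha-fluorotestosterone and 1.5 nM norgestrel. Reporter mRNA by RT-PCR and capillary electrophoresis, gain of signal versus DMSO.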
SMILES,AC50,outcome
O=c1c(-c2ccc(O)cc2)coc2cc(O)ccc12,2320 nM (active),inactive
CCCOC(=O)c1ccc(O)cc1,–,inactive
C#C[C@]1(O)CC[C@H]2[C@@H]3CCC4=CC(=O)CC[C@@H]4[C@H]3CC[C@@]21C,180000 nM (active),–
O=C(O)Cc1cc(I)c(Oc2cc(I)c(O)c(I)c2)c(I)c1,–,inactive

# Molecular target: zebrafish Estrogen Receptor (ER1), esr1 (gene 259252) (UniProt P57717)
# Sequence (P57717 whole entry, looked up): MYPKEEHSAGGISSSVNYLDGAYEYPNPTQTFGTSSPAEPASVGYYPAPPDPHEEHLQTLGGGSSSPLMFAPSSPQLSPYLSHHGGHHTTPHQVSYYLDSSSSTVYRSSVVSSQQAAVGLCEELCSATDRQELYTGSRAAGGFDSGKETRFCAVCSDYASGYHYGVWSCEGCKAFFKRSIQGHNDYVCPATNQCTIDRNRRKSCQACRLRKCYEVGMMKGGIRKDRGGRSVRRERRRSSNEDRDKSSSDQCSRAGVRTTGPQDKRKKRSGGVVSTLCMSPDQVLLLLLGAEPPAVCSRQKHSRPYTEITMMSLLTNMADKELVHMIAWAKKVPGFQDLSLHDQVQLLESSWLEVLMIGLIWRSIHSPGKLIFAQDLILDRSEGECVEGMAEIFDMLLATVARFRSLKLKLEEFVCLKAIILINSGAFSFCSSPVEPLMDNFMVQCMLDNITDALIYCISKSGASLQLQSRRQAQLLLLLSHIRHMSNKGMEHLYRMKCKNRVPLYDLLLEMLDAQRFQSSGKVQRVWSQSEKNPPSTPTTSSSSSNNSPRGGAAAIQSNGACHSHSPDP
# Assay: ATG_zfER1_XSP2: Attagene TRANS-FACTORIAL Multi-Species (XSP2) HepG2 Assay for zebrafish Estrogen Receptor (ER1) (AID 2283816)
# Method in brief: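 HepG2 cells transiently transfected with a GAL4-UAS reporter and a chimeric zebrafish ER1-Gal4 construct, dosed 24 h. Reporter mRNA quantified by RT-PCR, labelling, HpaI digestion and capillary electrophoresis, relative to DMSO.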
SMILES,AC50,outcome
O=c1c(-c2ccc(O)cc2)coc2cc(O)ccc12,6.22 µM (active) and 2.67 µM (active),–
CCC(=C(c1ccc(O)cc1)c1ccc(OCCN(C)C)cc1)c1ccccc1,–,inactive
CCCOC(=O)c1ccc(O)cc1,11.1 µM (active),inactive
CCC(C)(C)C1CCC(O)CC1 (stereo not drawn),–,inactive
C#C[C@]1(O)CC[C@H]2[C@@H]3CCC4=CC(=O)CC[C@@H]4[C@H]3CC[C@@]21C,1.65 µM (active),–
Oc1cc2ccccc2c2ccccc12,–,inactive
O=C(O)Cc1cc(I)c(Oc2cc(I)c(O)c(I)c2)c(I)c1,–,inactive
CC[C@H](c1ccc(O)cc1)[C@@H](CC)c1ccc(O)cc1,0.000411 µM (active),–

# Molecular target: chicken Estrogen Receptor (ERa), ESR1 (gene 396099) (UniProt P06212)
# Sequence (P06212 whole entry, looked up): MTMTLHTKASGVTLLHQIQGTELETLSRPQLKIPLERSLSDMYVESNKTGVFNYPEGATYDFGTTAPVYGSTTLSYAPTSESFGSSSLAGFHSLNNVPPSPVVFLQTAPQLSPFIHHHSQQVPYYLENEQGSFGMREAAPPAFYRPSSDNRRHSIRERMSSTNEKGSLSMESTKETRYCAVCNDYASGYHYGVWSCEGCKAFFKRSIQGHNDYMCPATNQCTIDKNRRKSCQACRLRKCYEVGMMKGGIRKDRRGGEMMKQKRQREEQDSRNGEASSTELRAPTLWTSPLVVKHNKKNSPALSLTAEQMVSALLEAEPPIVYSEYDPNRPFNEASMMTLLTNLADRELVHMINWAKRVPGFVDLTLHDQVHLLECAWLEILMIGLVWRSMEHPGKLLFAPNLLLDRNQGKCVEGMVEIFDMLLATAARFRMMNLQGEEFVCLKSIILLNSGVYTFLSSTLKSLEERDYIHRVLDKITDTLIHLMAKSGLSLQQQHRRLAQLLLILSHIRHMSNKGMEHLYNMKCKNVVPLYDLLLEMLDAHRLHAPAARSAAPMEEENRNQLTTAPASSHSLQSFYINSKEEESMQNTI
# Assay: ATG_chERa_XSP2: Attagene TRANS-FACTORIAL Multi-Species (XSP2) HepG2 Assay for chicken Estrogen Receptor (ERa) (AID 2283817);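 further: actives raise reporter signal above DMSO so AC50 reflects ER activation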
# Method in brief: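 Transiently transfected HepG2 cells expressing chimeric chicken ERa-GAL4 reporter units, dosed 24 h with 3 nM 6-alpha-fluorotestosterone and 1.5 nM norgestrel present. Reporter mRNA measured by RT-PCR and capillary electrophoresis; gain-of-signal fitted relative to DMSO.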
SMILES,AC50,outcome
O=c1c(-c2ccc(O)cc2)coc2cc(O)ccc12,1.49 µM (active) and 369 nM (active),–
CCCOC(=O)c1ccc(O)cc1,27.8 µM (active) and 9.35 µM (active),–
CCC(C)(C)C1CCC(O)CC1 (stereo not drawn),–,inactive
C#C[C@]1(O)CC[C@H]2[C@@H]3CCC4=CC(=O)CC[C@@H]4[C@H]3CC[C@@]21C,76.6 nM (active),–
c1ccc2c(c1)ccc1ccccc12,–,inactive
CC[C@H](c1ccc(O)cc1)[C@@H](CC)c1ccc(O)cc1,0.0247 nM (active),–

# Source: PubChem BioAssay (EPA / NIEHS)
